Experimental data from PubChem BioAssay (Tox21).
“And” between values parts separate entries of the source, which are not always exact repeats. Equal values may be shown once. Records with an inconclusive call do not appear. Where a call stands in place of a potency, no number is given. The source holds several records for some structures; these can differ, active in one and inactive in another. The source made the active and inactive calls. Unless noted, the call rests on the fitted dose curve; in most records, active means well fitted curve in the direction sought with a large enough effect in the repeat runs; inconclusive means weak or mixed curves; inactive means no such curve, though single readings can be large; an effect the other way counts as inactive or inconclusive.

Experiments:
[1] = qHTS assay to identify small molecule agonists of the peroxisome proliferator-activated receptor delta (PPARd) signaling pathway - cell viability counter screen (AID 743211); further: nearly all actives have a fitted effect of over 55% in size
Outline: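 Counter screen for cytotoxicity run in parallel with the PPARd reporter screen. Beta-lactamase reporter HEK293H cells exposed to compounds 17 h; ATP-based CellTiter-Glo luminescence quantified viability.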

[2] = molecular target: Peroxisome proliferator-activated receptor delta (Homo sapiens) (UniProt Q03181); experiment: qHTS assay to identify small molecule agonists of the peroxisome proliferator-activated receptor delta (PPARd) signaling pathway (AID 743212; calls by dose curve)
Outline: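 HEK293H PPARd-bla cells; 5 h preincubation 37 C/5% CO2; compound (DMSO) 37 C; LiveBLAzer B/G FRET substrate 2 h RT; fluorescence intensity.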

[3] = qHTS assay to identify small molecule antagonists of the peroxisome proliferator-activated receptor delta (PPARd) signaling pathway - cell viability counter screen (AID 743213); further: nearly all actives have a fitted effect of over 50% in size; further: potency means the concentration at half of the fitted maximal effect
Outline: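 Cytotoxicity counter screen: CellTiter-Glo luminescence read 30 min after addition, in the same wells as the reporter assay. There, PPARd UAS-bla HEK293H cells (3000/well) were treated 17 h at 37 C with compound and 300 nM L165041.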

[4] = molecular target: Peroxisome proliferator-activated receptor delta (Homo sapiens) (UniProt Q03181); experiment: qHTS assay to identify small molecule antagonists of the peroxisome proliferator-activated receptor delta (PPARd) signaling pathway (AID 743215; active means well fitted inhibition curve with a large enough effect in the signal ratio in the repeat runs, not every such curve was filed as active; the % refers to the signal ratio;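 further: cells stimulated with agonist L165041 at 300 nM final during compound exposure; series mostly up to about 62 µM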)
Outline: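 Antagonist-mode beta-lactamase reporter screen: HEK293H cells with UAS-bla under PPARd control, stimulated by 300 nM L165041 (final) alongside test compound for 17 h at 37 C, then FRET fluorescence after 2 h substrate incubation.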

[5] = qHTS assay to identify small molecule agonists of the farnesoid-X-receptor (FXR) signaling pathway - cell viability counter screen (AID 743218); further: nearly all actives have a fitted effect of over 45% in size; further: potency means the concentration at half of the fitted maximal effect
Outline: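 In GeneBLAzer FXR-UAS-bla HEK 293T cells, compounds act for 16 h at 37 C. Cell viability is then scored in the reporter wells by CellTiter-Glo, 30 min at RT, luminescence.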

[6] = qHTS assay to identify small molecule antagonists of the farnesoid-X-receptor (FXR) signaling pathway - cell viability counter screen (AID 743221; active means well fitted cell-killing curve with a large enough effect in the repeat runs, not every such curve was filed as active; further: nearly all actives have a fitted effect of over 50% in size)
Outline: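 Multiplexed counter screen: viability of FXR-bla HEK 293T cells under agonist stimulation by chenodeoxycholic acid (50 uM, final) and test compound for 16 h at 37 C, measured by CellTiter-Glo luminescence in the reporter wells.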

[7] = molecular target: Vitamin D3 receptor (Homo sapiens) (UniProt P11473); experiment: qHTS assay to identify small molecule agonists of the vitamin D receptor (VDR) signaling pathway (AID 743222; calls by dose curve)
Outline: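 Agonist activity measured in VDR-bla reporter cells. Exposure 16 h, 37C, 5% CO2; detection by B/G FRET substrate, 2 h RT.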

[8] = molecular target: Vitamin D3 receptor (Homo sapiens) (UniProt P11473); experiment: qHTS assay to identify small molecule antagonists of the vitamin D receptor (VDR) signaling pathway (AID 743223; active means well fitted inhibition curve with a large enough effect in the signal ratio in the repeat runs, not every such curve was filed as active; the % refers to the signal ratio)
Outline: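 Cells carrying a VDR-driven beta-lactamase reporter (VDR-bla) were co-treated with compound and 3 nM final 1alpha,25-dihydroxyvitamin D3 for 16 h at 37C; reporter activity was measured as FRET substrate fluorescence after 2 h at room temperature.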

[9] = qHTS assay to identify small molecule agonists of the vitamin D receptor (VDR) signaling pathway - cell viability counter screen (AID 743224); further: nearly all actives have a fitted effect of over 50% in size; further: potency means the concentration at half of the fitted maximal effect
Outline: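 VDR-bla cell line, quantitative HTS format; 16 h compound incubation (37C, 5% CO2); ATP-based CellTiter-Glo luminescence measured in the reporter assay wells.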

[10] = qHTS assay to identify small molecule antagonists of the vitamin D receptor (VDR) signaling pathway - cell viability counter screen (AID 743225); further: nearly all actives have a fitted effect of over 50% in size
Outline: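 HEK293T VDR-bla; cpd + 1a,25-(OH)2D3 3 nM final, 16 h 37C/5% CO2; B/G FRET substrate 2 h RT; then CellTiter-Glo 30 min RT, luminescence.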

[11] = qHTS assay to identify small molecule agonists of the NFkB signaling pathway - cell viability counter screen (AID 1159515; calls by dose curve; further: series mostly up to about 61 µM; nearly all actives have a fitted effect of over 55% in size)
Outline: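 Viability in NFkB-bla ME-180 cells was measured by CellTiter-Glo luminescence, 30 min room temperature, in wells already treated 5 hr with compounds and read for reporter FRET.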

[12] = qHTS assay to identify small molecule agonists of the endoplasmic reticulum stress response signaling pathway (AID 1159516; active means well fitted activation curve with a large enough effect in the signal ratio in the repeat runs, not every such curve was filed as active; the % refers to the signal ratio)
Outline: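 ER stress element reporter (bla) in HeLa. 1,500 cells/well, overnight attachment; 5 hr compound; 2 hr RT substrate; dual-emission fluorescence.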

[13] = qHTS assay to identify small molecule antagonists of the retinoid-related orphan receptor gamma (ROR-gamma) signaling pathway - cell viability counter screen (AID 1159520); further: nearly all actives have a fitted effect of over 50% in size
Outline: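 Cytotoxicity was read from cellular ATP (CellTiter-Glo luminescence) after 16 hr at 37 C with 1 uM doxycycline induction. The inducer was added 2 hr after compound transfer to Tet-on ROR gamma CHO cells.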

[14] = molecular target: Nuclear receptor ROR-gamma (Homo sapiens) (UniProt P51449); experiment: qHTS assay to identify small molecule antagonists of the retinoid-related orphan receptor gamma (ROR-gamma) signaling pathway (AID 1159521; further: nearly all actives have a fitted effect of over 50% in size; further: potency means the concentration at half of the fitted maximal effect)
Outline: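 Cells were plated, rested 4 h at 37 C, exposed to compounds for 2 h, then given 1 uM final doxycycline hyclate to induce RORγ expression. After 16 h, ONE-Glo luminescence from the ROR response element reporter was measured.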

[15] = qHTS assay to identify small molecule agonists of the AP-1 signaling pathway - cell viability counter screen (AID 1159525; calls by dose curve; further: nearly all actives have a fitted effect of over 55% in size)
Outline: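 Luminescent ATP readout (Cell Titer Glo, 30 min RT), normalised to DMSO and tetra n-octyl ammonium bromide controls. Cells were ME-180 AP-1-bla in 0.5% dialyzed FBS Opti-MEM, with a 5 h, 37 °C compound exposure.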

[16] = qHTS assay to identify small molecule agonists of the AP-1 signaling pathway (AID 1159526; calls by dose curve; further: potency means the concentration at half of the fitted maximal effect)
[17] = molecular target: Retinoic acid receptor RXR-alpha (Homo sapiens) (UniProt P19793); experiment: qHTS assay to identify small molecule agonists of the RXR signaling pathway (AID 1159527; calls by dose curve; further: nearly all actives have a fitted effect of over 35% in size)
Outline: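 Cells plated at 2,000/well, rested 5 hr at 37 C, pin-dosed with DMSO compound solutions, incubated 16 hr, then loaded with B/G FRET substrate for 2 hr at RT before dual-emission fluorescence reading.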

[18] = molecular target: Bile acid receptor (Homo sapiens) (UniProt Q96RI1); experiment: qHTS assay to identify small molecule antagonists of the farnesoid-X-receptor (FXR) signaling pathway (AID 743217; active means well fitted inhibition curve with a large enough effect in the signal ratio in the repeat runs, not every such curve was filed as active; the % refers to the signal ratio)
Outline: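 Beta-lactamase reporter under UAS control in HEK 293T cells; compound exposure 16 h at 37 °C in the presence of chenodeoxycholic acid (50 uM final); signal from B/G FRET substrate after 2 h at room temperature.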

[19] = molecular target: Bile acid receptor (Homo sapiens) (UniProt Q96RI1); experiment: qHTS assay to identify small molecule agonists of the farnesoid-X-receptor (FXR) signaling pathway (AID 743220; active means well fitted activation curve with a large enough effect in the signal ratio in the repeat runs, not every such curve was filed as active; the % refers to the signal ratio)
Outline: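 Beta-lactamase reporter under UAS control in GeneBLAzer FXR HEK 293T cells (5000/well) measured with LiveBLAzer FRET substrate after 2 h at room temperature. Compound exposure lasted 16 h at 37C.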

Chain of Retinoic acid receptor RXR-alpha (Homo sapiens) (P19793 whole entry, looked up): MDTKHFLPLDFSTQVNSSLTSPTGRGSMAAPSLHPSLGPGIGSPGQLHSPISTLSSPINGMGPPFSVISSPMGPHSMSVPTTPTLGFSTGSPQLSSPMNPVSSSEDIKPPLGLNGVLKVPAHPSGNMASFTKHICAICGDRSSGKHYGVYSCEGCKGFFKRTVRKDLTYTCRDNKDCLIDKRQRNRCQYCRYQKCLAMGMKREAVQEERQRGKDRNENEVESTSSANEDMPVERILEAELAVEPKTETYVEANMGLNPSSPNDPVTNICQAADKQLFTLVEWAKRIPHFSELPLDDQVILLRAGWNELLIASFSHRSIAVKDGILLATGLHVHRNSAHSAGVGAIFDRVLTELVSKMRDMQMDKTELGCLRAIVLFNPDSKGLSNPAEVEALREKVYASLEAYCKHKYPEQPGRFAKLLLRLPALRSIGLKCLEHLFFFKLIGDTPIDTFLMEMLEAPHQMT
Chain of Peroxisome proliferator-activated receptor delta (Homo sapiens) (Q03181 whole entry, looked up): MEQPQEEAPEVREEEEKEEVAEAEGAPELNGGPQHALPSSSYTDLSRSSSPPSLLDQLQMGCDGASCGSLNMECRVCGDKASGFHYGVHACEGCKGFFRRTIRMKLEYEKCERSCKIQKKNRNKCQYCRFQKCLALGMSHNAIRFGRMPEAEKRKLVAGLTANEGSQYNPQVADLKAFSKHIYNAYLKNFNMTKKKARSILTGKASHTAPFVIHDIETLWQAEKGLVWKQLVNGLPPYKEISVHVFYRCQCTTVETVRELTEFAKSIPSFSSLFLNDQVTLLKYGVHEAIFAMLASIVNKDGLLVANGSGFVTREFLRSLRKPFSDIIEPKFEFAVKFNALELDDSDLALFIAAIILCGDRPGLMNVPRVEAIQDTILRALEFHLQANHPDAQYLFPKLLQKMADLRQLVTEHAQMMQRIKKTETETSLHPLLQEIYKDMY
Chain of Vitamin D3 receptor (Homo sapiens) (P11473 whole entry, looked up): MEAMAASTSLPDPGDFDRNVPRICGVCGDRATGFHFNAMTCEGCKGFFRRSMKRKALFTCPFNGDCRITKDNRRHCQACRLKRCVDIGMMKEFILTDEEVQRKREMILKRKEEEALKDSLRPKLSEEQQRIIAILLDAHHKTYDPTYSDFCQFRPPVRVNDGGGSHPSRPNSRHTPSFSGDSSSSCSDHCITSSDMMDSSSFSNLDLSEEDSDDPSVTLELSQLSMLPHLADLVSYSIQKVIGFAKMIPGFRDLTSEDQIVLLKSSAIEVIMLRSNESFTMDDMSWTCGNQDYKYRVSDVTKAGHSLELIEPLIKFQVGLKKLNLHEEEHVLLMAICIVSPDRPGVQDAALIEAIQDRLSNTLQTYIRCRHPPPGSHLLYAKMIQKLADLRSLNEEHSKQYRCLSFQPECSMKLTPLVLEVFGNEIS
Chain of Bile acid receptor (Homo sapiens) (Q96RI1 whole entry, looked up): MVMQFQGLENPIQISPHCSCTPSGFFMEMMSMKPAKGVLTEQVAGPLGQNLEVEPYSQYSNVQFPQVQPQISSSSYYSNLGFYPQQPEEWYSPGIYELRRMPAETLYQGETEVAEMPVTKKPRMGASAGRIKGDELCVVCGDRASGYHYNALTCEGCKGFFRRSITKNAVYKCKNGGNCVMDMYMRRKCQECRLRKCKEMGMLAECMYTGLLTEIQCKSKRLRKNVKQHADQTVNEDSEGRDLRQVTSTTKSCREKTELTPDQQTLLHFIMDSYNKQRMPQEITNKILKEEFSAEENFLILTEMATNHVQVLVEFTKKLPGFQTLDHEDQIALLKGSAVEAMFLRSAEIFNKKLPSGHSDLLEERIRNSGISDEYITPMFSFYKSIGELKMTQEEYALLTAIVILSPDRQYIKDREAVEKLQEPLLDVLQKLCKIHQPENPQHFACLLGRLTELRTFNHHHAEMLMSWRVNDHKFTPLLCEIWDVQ

| Compound | Potency [1] | outcome [2] | Potency [3] | outcome [4] | Potency [5] | Potency [6] | outcome [7] | outcome [8] | Potency [9] | Potency [10] | Potency [11] | Potency [12] | Potency [13] | Potency [14] | Potency [15] | Potency [16] | Potency [17] | Potency [18] | outcome [19] |
| --- | --- | --- | --- | --- | --- | --- | --- | --- | --- | --- | --- | --- | --- | --- | --- | --- | --- | --- | --- |
| C[C@]12CC[C@@H]3c4ccc(O)cc4CC[C@H]3[C@@H]1CC[C@H]2O | inactive | inactive | inactive | inactive | inactive | inactive | inactive | inactive | inactive | inactive | inactive | inactive | inactive | 17.5 µM (active) | inactive | – | – | – | – |
| O=C1OC2(c3ccccc31)c1cc(I)c(O)c(I)c1Oc1c2cc(I)c(O)c1I | – | inactive | inactive and 33.4 µM (active) | – | inactive | inactive | – | inactive | inactive and 26.5 µM (active) | inactive | inactive | inactive | inactive | 48.7 µM (active) and inactive | inactive | inactive and 29.8 µM (active) | inactive | – | – |
| O=C1CCc2ccccc2O1 | inactive | inactive | inactive | – | inactive | inactive | inactive | inactive | inactive | inactive | inactive | inactive | inactive | – | inactive | inactive | inactive | – | – |
| C[C@]12CC[C@@H]3c4ccc(O)cc4CC[C@H]3[C@@H]1CC[C@@H]2O | – | inactive | inactive | – | inactive | inactive | inactive | inactive | inactive | inactive | inactive | inactive | inactive | 27.3 µM (active) | inactive | inactive | – | – | – |
| CC(=O)OC(C)C | inactive | inactive | inactive | – | inactive | inactive | inactive | inactive | inactive | inactive | inactive | inactive | inactive | inactive | inactive | inactive | inactive | inactive | inactive |
| CC[C@]12CCCN3CCc4c(n(c5ccccc45)[C@@](O)(C(=O)OC)C1)[C@@H]32 | inactive | – | inactive | – | inactive | inactive | inactive | inactive | – | inactive | inactive | inactive | inactive | – | inactive | – | inactive | – | – |
| C=C[C@H]1CN2CC[C@H]1C[C@@H]2[C@@H](O)c1ccnc2ccc(OC)cc12 | inactive | inactive | inactive | inactive | 24.1 µM (active) and inactive | inactive | – | – | – | – | inactive | inactive | inactive | – | inactive | inactive | inactive | – | – |
| C=CN1CCCC1=O | inactive | inactive | inactive | – | inactive | inactive | – | – | inactive | inactive | inactive | inactive | inactive | inactive | inactive | inactive | inactive | – | – |
| CC(=O)[C@H]1CC[C@H]2[C@@H]3CC=C4C[C@@H](O)CC[C@]4(C)[C@H]3CC[C@]12C | inactive | inactive | inactive | – | inactive | inactive | inactive | inactive | – | inactive | inactive | inactive | inactive | 13.7 µM (active) | inactive | inactive | – | inactive | inactive |
| CC1=CC(C)(C)Nc2ccccc21 | inactive | inactive | inactive | inactive | inactive | inactive | inactive | – | – | inactive | inactive | inactive | inactive | inactive | inactive | inactive | inactive | – | – |
| O=C(O)COCCN1CCN(C(c2ccccc2)c2ccc(Cl)cc2)CC1 (stereo not drawn) | inactive | inactive | inactive | – | inactive | inactive | inactive | inactive | inactive | inactive | inactive | inactive | inactive | inactive | inactive | inactive | inactive | inactive | inactive |
